Measurements published in PubChem BioAssay AID686979 (National Center for Advancing Translational Sciences (NCATS), 2013).
Among all 420,000 compounds or so, about 50,000 (12%) were called active. Another 26% or so got no clear call; they are omitted. This excerpt belongs to a sample that is enriched for actives. A number with no mark means an inactive call. The call rests on the fitted dose curve; in most records, active means well fitted inhibition curve with a large enough effect; inconclusive means small, poorly fitted or top-dose-only effect; inactive means flat fitted curve, though single readings scatter.

Assay: qHTS for Inhibitors of human tyrosyl-DNA phosphodiesterase 1 (TDP1): qHTS in cells in presence of CPT; further: nearly all actives have a fitted effect of over 55% in size
Conditions: chicken DT40 Tdp1-/-;hTDP1 cells + 20 nM CPT, ATP luminescence, 48 h; series mostly up to 46.2 µM; activity change, negative = growth inhibition: at the top concentration
Text: Human tyrosyl-DNA phosphodiesterase 1 (TDP1) is a novel repair gene, and we propose to use it as a new target for anticancer drug development. TDP1 is not an essential protein, but under treatment with topoisomerase I poison (camptothecin: CPT), TDP1 works as a critical factor for cell survival. To directly identify novel TDP1 inhibitors active in a cellular environment, we have knocked-out the Tdp1 gene in chicken DT40 cells (Tdp1-/-) and generated a complemented counterpart cells that contains a stable transfection of the human TDP1 gene (Tdp1-/-;hTDP1 cells). For the primary screen, Tdp1-/-;hTDP1 cells will be exposed to small molecules in the presence or absence of CPT, and their growth kinetics will be evaluated after 48 hours by measuring ATP activity. […] The hit compounds will then be evaluated in the presence or absence of CPT using Tdp1-/- cells. […] In tertiary assays, biochemical gel-based assays will be used to assess whether the hit compounds specifically target TDP1. To this end, we have screened this cell line against the MLSMR in two primary screens. In one screen we add CPT and in the other we screen in the absence of CPT; this AID represents the screen where CPT was present. NIH Chemical Genomics Center [NCGC] NIH Molecular Libraries Probe Centers Network [MLPCN] MLPCN Grant: MH095538 Assay Submitter (PI): Yves Pommier, NCI
DT40-hTDP1 cells with 20 nM Camptothecin (add 20 microL of 1 mM CPT stock in 1 L of cell culture medium) were dispensed at 400 cells/5microL/well in tissue culture treated 1536-well white wall/solid bottom assay plates (Greiner Bio-One North America, NC, U.S.A.) using a Multidrop Combi 8 channel dispenser (Thermo Fisher, Waltham, MA, USA). 23 nL compounds and controls were transferred using the pin tool (Kalypsys, San Diego, CA, USA) to the assay plates. The assay plates were then incubated at 37 masculineC for a minimum 48 hr. Three microL of Cell Titer Glo solution was added to the plates and incubated at RT in dark for 30 min. Luminescence was read using ViewLux (Perkin Elmer) with 1 sec exposure slow speed, high gain and 2x binning.
On the % scale 0 is the no-effect control and ±100 the full control effect; potency means the concentration at half of the fitted maximal effect.

SMILES	Potency	activity change, negative = growth inhibition
O=C(CCCOc1ccccc1)NNC(=O)c1ccc(Cl)cc1	–	1.38%
COC(=O)c1cc2nc(-c3ccccc3)cc(C(F)(F)F)n2n1	–	6.15%
COc1ccccc1C(=O)OCC(=O)Nc1cccc(S(=O)(=O)NC2=NCCCCC2)c1	–	-3.79%
Cc1cc(C)cc(NC(=O)CN2C(=O)c3ccccc3C2=O)c1	–	11.3%
CCOC(=O)C1(CCOc2ccccc2)CCN(Cc2cc(OC)cc(OC)c2)CC1	25.9 µM (active)	–
COc1ccccc1/C=C/C=N/NC(=O)CN1CCN(Cc2ccccc2)CC1	–	0.994%
O=S(=O)(c1ccc(NC(=S)NN=C(C2CC2)C2CC2)cc1)N1CCOCC1	–	-15.8%
CN1C(=O)c2ccc(C(=O)Nc3ccc(Br)cn3)cc2C1=O	–	-2.38%
COc1ccc(NC(=O)Cn2c(=O)n(Cc3ccc(C(=O)NCc4ccccc4Cl)cc3)c(=O)c3ccccc32)cc1	–	-11.4%
Cn1c(=O)[nH]c(=O)c2c1nc(CN(Cc1ccccc1)Cc1ccccc1)n2CCN1CCOCC1	–	-16.8%
CCOc1cc(C(=S)N2CCOCC2)ccc1OS(=O)(=O)c1ccc(Br)cc1	–	0.241%
Cc1ccnc(NC(=O)CCNS(=O)(=O)c2ccc(C)c(C)c2)c1	–	13%
Cc1ccc(C(=O)NNC(=O)C(C)Oc2ccc3ccccc3c2)o1 (centres undefined)	–	-9.14%
O=C(O)c1[nH]c2ccccc2c1C(c1cccc(O)c1)c1c(C(=O)O)[nH]c2ccccc12	–	-4.46%
CCc1ccc(NC(=O)C2CCCN2S(=O)(=O)c2ccc3nc(-c4ccccc4)[nH]c3c2)cc1 (centres undefined)	23.1 µM (active)	–
CC1CCCCC1NC(=O)/C(C#N)=C/C=C/c1ccccc1[N+](=O)[O-] (centres undefined)	10.3 µM (active)	–
CCCCN(C)C(=O)c1ccc2c(c1)N(CC)C(=O)c1ccccc1S2(=O)=O	–	-26.8%

SMILES	Potency	activity change, negative = growth inhibition
Cc1ccc(NC(=O)COC(=O)CNC(=O)c2ccc(Cl)cc2Cl)cc1S(=O)(=O)N1CCOCC1	–	16.6%
O=C(c1c(Cl)cccc1Cl)N1CCN(c2cccc3[nH]ccc23)CC1	–	-6.01%
O=C(N[C@H]1CC[C@H](CC(=O)N2CCCCC2)O[C@@H]1CO)c1cccc(F)c1	–	-29.4%
CC(Nc1nc(C(F)(F)F)nc2ccccc12)c1cccs1 (centres undefined)	16.4 µM (active)	–
COc1cccc(NC(=O)CN(C)C(C)C(=O)Nc2ccc(C#N)cc2)c1 (centres undefined)	–	1.07%
O=C(NCCCN1CCOCC1)C1CCCN(S(=O)(=O)N2CCCCC2)C1 (centres undefined)	–	-7.98%
O=c1oc2ccccc2cc1-c1csc(Nc2ccc(O)cc2)n1	9.2 µM (active)	–
COc1ccc(OC)c2[nH]c(=O)c(CCNC(=O)C(C)(C)C)cc12	–	4.38%
Cc1nn(Cc2ccc(F)cc2)c(C)c1NC(=O)c1cccnc1Cl	–	5.99%
O=C1C2CCCN2C(=O)N1CCCCN1CCN(c2cccc(C(F)(F)F)c2)CC1 (centres undefined)	–	-24.6%
CCOC(=O)c1ccc(NC(=O)CSc2nnc(COc3ccccc3OC)n2C)cc1	–	-10.6%
Clc1ccccc1CSc1nncn2c1cc1occc12	–	-7.58%
CC1(C)CC(CNCCC(c2ccc(F)cc2)c2ccco2)CCO1 (centres undefined)	25.9 µM (active)	–
Cc1ccc(C)c(S(=O)(=O)N2CCN(CC(=O)Nc3ccc([N+](=O)[O-])cc3)CC2)c1	14.6 µM (active)	–
Cc1nn(C)c(C)c1S(=O)(=O)N1CCc2ccccc21	–	-8.41%
O=C(OCC(=O)N1CCCCCC1)c1cccc(Cl)c1Cl	–	-1.2%
COc1cc(Cl)c(C)cc1NC(=O)CSc1nnc(CN2CCCC2)o1	–	-20.8%
